# Data taken from article PMC12136788.
# Positions count from the first letter of the chain named. Whole data set: some 24,000 sequences, median “enrichment r” near 0.99, cut for the highest 2% near 3.7. What follows is part of a selection rich in the highest values, with near analogues and random picks from the rest.
# T1: UNK ZnF1-3 (human, UniProt Q9C0B0 31-174)
# T1 sequence: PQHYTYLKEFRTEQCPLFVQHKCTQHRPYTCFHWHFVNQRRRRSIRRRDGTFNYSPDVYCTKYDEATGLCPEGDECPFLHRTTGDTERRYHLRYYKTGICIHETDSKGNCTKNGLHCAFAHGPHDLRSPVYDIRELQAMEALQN
# B1: chr16:5009651:5009652:-_ENSMUSG00000022540_ENSMUST00000023191|mus_hu|FALSE|FALSE (ssRNA)
# RNA: GGGAGUUCUACAGUCCGACGAUCUGCAGGGAGACGGUGAAGUAGACCAGGGCGUCGUUGAGCCAGGGGAUCACGCACUCCACUUUGUGCACGUGGCUCACCUCCAGGCGCUGAGAGCCCCACUCGAACAUGGCCCCAGGGCUACAACAGAGGAUUGAGCAUCA
# B2: 133220860_133220980_1226_CDS_ENSMUSG00000043257_ENSMUST00000062118|mouse|control|control (ssRNA)
# RNA: GGGAGUUCUACAGUCCGACGAUCGUAUAUUAGAGGAAGGUCCCAGGAGCACCAUGGGGGUGCAUUUUCUCCUGCAAGCCGGUAGCCUUUGUCGGCAGCUAGCUGCAGCAAGGGCUCAGGGAUGGAGGGGGCUGAGCCUGGUGACAACAGAGGAUUGAGCAUCA
# B3: chr7:141441981:141441982:+_ENSG00000106028_ENST00000265304|hu_mus|hu_hu_hu_mus_False|48_88 (ssRNA)
# RNA: GGGAGUUCUACAGUCCGACGAUCCUCAUGUCUUACAAACUGACGAAGUACCUGUAACACAGGUCUUCGAAACAUGGCUUCUGUUUUCUUUUCUUACUAAUCUUUAGGCUUUUCCUAAAGGAAAGAAAGAAAAGAGAAAAAUGACAACAGAGGAUUGAGCAUCA
# B4: chr17:56552419:56552420:-_ENSMUSG00000013236_ENSMUST00000086828|mus_mus|mus_mus_mus_hu_False|78_78 (ssRNA)
# RNA: GGGAGUUCUACAGUCCGACGAUCAAAAAAUACACUAUUUAAAAAAAAUGAAAUGUCAGAAAAAGAAGUUACACUGAGAGUUUUAAAAGAAAGCUGGAUUCUGGUCCCAGCCCAGUGUCCCCAGGCUGCAGAGCGGGGAGGAGCCAACAGAGGAUUGAGCAUCA
# B5: chr17:56552419:56552420:-_ENSMUSG00000013236_ENSMUST00000086828|mus_mus|mus_mus_mus_hu_False|48_78 (ssRNA)
# RNA: B4 RNA with G88A, G92A, C93U, U94A, G95A
# B6: chr17:56552419:56552420:-_ENSMUSG00000013236_ENSMUST00000086828|mus_mus|mus_mus_mus_hu_False|38_78 (ssRNA)
# RNA: B4 RNA with U98A, U99A, C100A, U101A, G102A, G103A, U104A, C105U, C106G
# B7: chr17:56552419:56552420:-_ENSMUSG00000013236_ENSMUST00000086828|mus_mus|mus_mus_mus_hu_False|18_78 (ssRNA)
# RNA: B4 RNA with U117G, C119A, C120G, C121G, A122C, G123A, C125G, U126G
# B8: chr4:153332861:153332862:-_ENSG00000109670_ENST00000281708|hu_mus|FALSE|FALSE (ssRNA)
# RNA: GGGAGUUCUACAGUCCGACGAUCCUCCUCUUGAUGUCUCGCUUGCUGCUGUGGAUCCUCCUCAACCACGCGAUUCAUCUGUCCCUCAUCAACCUGGCUUGAGGAAGCAUUCCCUCUCAGAGAGCCUCCAGUUCGUCGUCUUUUCAACAGAGGAUUGAGCAUCA
# B9: 46544062_46544572_2905_CDS_ENSG00000123200_ENST00000242848|human|control|control (ssRNA)
# RNA: GGGAGUUCUACAGUCCGACGAUCUUCUUGAGGUCGUACAACUUGGCUCAAGAGUCUGUGUUUUUCAUUUUUAUCAUCUCCACUGUUGUAGGCAUCACUGUCCGGAGAAUGUUCACGCCGGCGCUUCGGGGACUGUCUAGGGCUCAACAGAGGAUUGAGCAUCA
# B10: chr2:180329438:180329439:+_ENSMUSG00000049401_ENSMUST00000029087|mus_mus|FALSE|FALSE (ssRNA)
# RNA: GGGAGUUCUACAGUCCGACGAUCCUCAGAGACACCCUGAGGAUCUGGCUCCCCUGGGACCUGCUCCUGCCUGUUCCCCUCCAACUUCCUCUUCUUGCUUUCUUUGGGACUCGGGGACUUAGCCUCAUGCCUUUGGUCCCCAUCCAACAGAGGAUUGAGCAUCA
# B11: chr3:150289932:150289933:+_ENSG00000144895_ENST00000460851|hu_hu|hu_hu_hu_mus_False|18_28 (ssRNA)
# RNA: GGGAGUUCUACAGUCCGACGAUCCUUGUAGUUUUUAACAUCCCAUACUUCCAUUUGUCCUCGAAGAUUUCCAAAUCCAGCCAGCACUAAUAUAUGUCCAUGAGGGCUAUAGUAGGCUGCAUUACGAGGACCAGUCCCAAAGUCCAACAGAGGAUUGAGCAUCA
# B12: chr16:94664382:94664383:+_ENSMUSG00000040785_ENSMUST00000117648|mus_hu|FALSE|FALSE (ssRNA)
# RNA: GGGAGUUCUACAGUCCGACGAUCAAAAGCUGGUGCUGAAGAUGAAUCUGACACUGGUUUAGACUUUACAUCUGGUUUAAAUUCCCUAGCAGCUGGAUUCAGUUGUAGUUUAACUCGUACAUACUCCCCUGCUUUUGAAAUUUCCAACAGAGGAUUGAGCAUCA
# B13: chr11:88707168:88707169:-_ENSMUSG00000018428_ENSMUST00000018572|mus_mus|FALSE|FALSE (ssRNA)
# RNA: GGGAGUUCUACAGUCCGACGAUCAAGGGGAAGAGCGAACGCAACUGGAUUGCCAUCUUGGAGUCAGUCGAUGUGAAGUAGCUACACCUGCUCCUGGGCGACCGUCUAGGCACUCAAUCCUCCCGCCACCGCCCCCUGGCCCCCCAACAGAGGAUUGAGCAUCA
# B14: chr3:184044699:184044700:+_ENSG00000114867_ENST00000411531|hu_hu|motif|central (ssRNA)
# RNA: GGGAGUUCUACAGUCCGACGAUCAUUAUCUGUGCUUUCUGUGGGUACCGCUUGUUGAAGGGCUGAGAAGCGAUUCAAAGUACGGGUAGCUGGGCGAGCAGCUUCUGAUGCUGCGUCUGAGGGCUUGGCUCCUGAGCCUCCGCUCAACAGAGGAUUGAGCAUCA
# Target: T1, UNK ZnF1-3
# Assay: nsRBNS (natural sequence RNA bind-n-seq); RBNS binding buffer (assumed for nsRBNS): 25 mM Tris pH 7.5, 150 mM KCl, 3 mM MgCl2, 0.01% Triton X-100, 500 ug/ml BSA, 20 U/ml SUPERase-In, 4 C; UNK is unkempt and MSI1 is Musashi-1; names of the RNAs are library labels; protein concentration not given here; high values mean tight binding
row,Binder,binding signal
1,B1,0.75 enrichment R
2,B2,1.08 enrichment R
3,B3,0.351 enrichment R
4,B4,4.51 enrichment R
5,B5,9.32 enrichment R
6,B6,9.26 enrichment R
7,B7,3.82 enrichment R
8,B8,0.439 enrichment R
9,B9,0.885 enrichment R
10,B10,0.716 enrichment R
11,B11,0.862 enrichment R
12,B12,1 enrichment R
13,B13,1.08 enrichment R
14,B14,0.754 enrichment R
